Sampled rows, rich in hits. Any-hit rate of the full collection: about 1.2%.
KinaseGlo FLuc – Counterscreen for Luciferase (Kinase-Glo TM) Inhibition. Luciferin 4-monooxygenase (Photuris pensylvanica), Q27757. Kinase-Glo luciferase, ATP luminescence, 8 min. Potency, µM (titrated, usually from 38.3 µM), for the others: top-dose activity change, negative = inhibition, hits mostly inhibitors. hit rate 0.28% among 200,000. AID 1379, 2008; active means well fitted inhibition curve with a large enough effect; inconclusive means small, poorly fitted or top-dose-only effect; further: potency means the concentration at half of the fitted maximal effect; nearly all actives have a fitted effect of over 60% in size
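Inhibition of Kinase-Glo luciferase light generation was assessed at 10 uM ATP in pH 7.2 imidazole buffer, with luminescence measured after eight minutes at ambient temperature.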
KCNH2 3.1 block – qHTS for Inhibitors of KCHN2 3.1: Mutant qHTS; hit rate 0.95% among 340,000; activity change, % (tested at about 1.8 µM); Potassium voltage-gated channel subfamily H member 2, brain isoform KCNH2 3.1 (human); U2OS KCNH2 3.1, thallium flux FluxOr; active compounds read low;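 active means maximum activity change below -70%; inconclusive means maximum activity change from -70% to -50%; inactive means maximum activity change above -50%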;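 further: thallium influx rate constant from kinetic fluorescence after stimulation buffer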
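Normalized rate constant (relative to positive and negative DMSO controls) derived from a 2 min kinetic fluorescence read after stimulation; U2OS cells expressing the 3.1 isoform via virus at 1.77 x 10^8 /mL.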
hERG WT inh – qHTS for Inhibitors of KCHN2 3.1: Wildtype qHTS; activity change, % at 1.84 µM; Voltage-gated inwardly rectifying potassium channel KCNH2 (Homo sapiens), Q12809; hit rate 0.37% among 340,000; U2OS, BacMam KCNH2, thallium flux FluxOr; active compounds read low;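 active means maximum activity change below -70%; inconclusive means maximum activity change between -70% and -50%; inactive means maximum activity change above -50%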
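U2OS cells were transduced with wild-type KCNH2 virus (2.03 x 10^8 / mL) for 4 h at room temperature, then cultured overnight at 37 C. Thallium flux was read with FluxOr dye. Rate constants were normalized to DMSO controls.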
Numbers without * were called inactive; i = inactive; u = inconclusive; x = no result shown; [ ] = dose if it differs, or a comment. On the % scale 0 is the no-effect control and ±100 the full control effect.

SMILES	KinaseGlo FLuc	KCNH2 3.1 block	hERG WT inh
CCOc1ccc(NS(=O)(=O)c2ccc(C)c(C(=O)O)c2)cc1	0%	x	x
CC[C@@H]1OC(=O)[C@H](C)[C@H](O[C@@H]2C[C@](C)(OC)[C@H](O)[C@H](C)O2)[C@H](C)[C@H](O[C@@H]2O[C@@H](C)C[C@@H](N(C)C)[C@@H]2O)[C@](C)(O)C[C@H](C)[C@@H]2N[C@H](COCCOC)O[C@H]([C@@H]2C)[C@]1(C)O	-1%[17.1 µM]	x	x
c1ccc2c(c1)OCCOCCOc1ccccc1OCCOCCO2	5%	-79*	23
CCCCOc1ccc(C(=O)NCC(=O)NCC(c2ccco2)N2CCCCC2)cc1 (configuration not stated)	x	-2	12
CN(C)c1ccc(CNS(=O)(=O)c2ccc3c(c2)NC(=O)CS3)cc1	x	11	0
CCN(CC)CCOC(=O)C(Cc1ccco1)Cc1cccc2ccccc12 (configuration not stated)	x	-74*	-7
CCN(CC)S(=O)(=O)c1cccc(C(=O)OCC(=O)Nc2ccc3c(c2)c2ccccc2n3CC)c1	-2%	9	-119*
CCN(c1ccc(OC)cc1)S(=O)(=O)c1csc(C(N)=O)c1	x	-1	-6
CC(=O)Nc1ccc(NC(=O)/C=C/c2ccc3c(c2)OCO3)cc1	1%	-30	0
O=C(Nc1ccccc1N1CCOCC1)C1CCN(S(=O)(=O)c2ccc(Cl)cc2)CC1	x	8	-5
COc1ccc(OC)c(C2C(C#N)=C(N)Oc3c2c(C)nn3-c2cccc(Cl)c2)c1 (configuration not stated)	0%	-94*	4
COc1ccc(/C=C2\C(=N)N3N=C(CC(=O)N4CCCCC4)SC3=NC2=O)cc1	x	10	-1
O=C(COc1ccc2ccccc2c1)N1CCN(C(=O)c2ccco2)CC1	-1%	-7	-1
Fc1ccc2nc3c(nc2c1)CCCC3	x	26	6
O=C(Cn1[nH]c(=O)c2ccccc2c1=O)NNC(=O)c1ccccc1	-1%	18	-270*
COC(=O)C1=CC(C(=O)c2cccs2)=NN(c2ccc(OC)cc2)C1C(=O)OC (configuration not stated)	1%	-7	i
N#Cc1ccc(OCC(=O)Nc2nc(-c3cccnc3)cs2)cc1	x	4	-2
Oc1ccccc1CN1CCN(C(O)(c2ccccc2)c2ccccc2)CC1	x	u	38
COC(=O)CSc1ncc(S(=O)(=O)c2ccccc2)c(=O)[nH]1	x	-131*	5
C(=N\Nc1nc2ccccc2[nH]1)/c1ccc2ncccc2c1	x	-3	5
Cc1ccc(S(=O)(=O)NCC(=O)NNC(=O)c2ccccc2Cl)cc1C	x	-14	-2
O=[N+]([O-])c1ccc(OCCCCN2CCCCC2)cc1	x	-27	58
O=C(Nc1ccc(-c2cn3ccccc3n2)cc1)c1ccco1	10µM*	7	0
Nc1nc(CN2CCN(C(c3ccccc3)c3ccccc3)CC2)nc(Nc2ccccc2)n1	x	-98*	-25
COCc1ccc(CN2CCC(C(=O)Nc3cccc(-c4cscn4)c3)CC2)o1	x	-2	7
SMILES	KinaseGlo FLuc	KCNH2 3.1 block	hERG WT inh
CCCn1c(=O)c2c(nc3n2CCCN3CCc2ccc(OC)c(OC)c2)n(C)c1=O	x	-1	-9
Brc1ccc(CN2C3=NCCCN3c3ccccc32)cc1	2%	-75*	16
COc1ccccc1S(=O)(=O)N(C)C[C@@H]1Oc2ncc(-c3ccc(C)cc3)cc2C(=O)N([C@H](C)CO)C[C@@H]1C	x	-2	4
COc1cc(OC)c(OC)cc1CN1CCN(Cc2cccn2C)CC1	-2%	10	-122*
CSc1ccccc1NC(=O)COC(=O)Cc1ccsc1	x	-97*	1
Nc1ccc2c(c1)OCCOCCOCCOCCOCCO2	-1%	7	-10
CC(C)N(C)C(=O)c1ccc(OC2CCN(CCc3ccccc3)CC2)cc1	x	-87*	14
CCc1nnc(NC(=O)c2cc(-c3ccco3)nc3ccccc23)s1	0%	10	2
CCN1CCCC1CN(Cc1cc2ccc(C)cc2[nH]c1=O)C(=S)Nc1ccc(F)cc1 (configuration not stated)	-1%	-85*	-71*
NNC(=O)C1=NOC2COC3(CCN(c4ncccn4)CC3)OCC12 (configuration not stated)	-4%	8	2
O=C(NCCCn1ccnc1)/C(=C\c1cccs1)NC(=O)c1ccccc1	7%	-45	6
Cc1ccc(-n2c(-c3c(-c4ccccc4)noc3C)n[nH]c2=S)cc1	-2%	-188*	-25
O=C(NCCS(=O)(=O)NCc1cccs1)c1ccccc1	x	-8	0
CS(=O)(=O)N1CCC[C@@]2(CCN(c3ccccn3)C2)C1	0%	x	x
Cc1cccc(OCc2nnc(SCC(=O)Nc3nccs3)o2)c1	x	-4	-4
Cc1ccc(N(C)S(=O)(=O)c2cccc(C(=O)NCC(c3ccco3)N3CCCC3)c2)cc1 (configuration not stated)	x	-1	0
Cc1ccc2c(c1)N(C(=O)CCC(=O)NCCCN1CCOCC1)CCO2	x	-128*	-4
CSc1ccc(/C=N/NC(=O)c2ccc(O)cc2)cc1	13µM*	-9	1
O=C(CSc1nnc(CNC(=O)c2c(F)cccc2F)o1)c1ccccc1	x	2	-10
Cn1cc(CNCc2ccc(-n3cccn3)cc2)c(-c2ccccc2F)n1	3%	-7	13
CCOc1ccc(N(CC(=O)N/N=C/c2ccccn2)S(=O)(=O)c2ccc(Cl)cc2)cc1	x	-81*	-4
O=C(Cc1cccc(NC(=O)C2CCCN(C(=O)C3CCCCC3)C2)c1)Nc1ccc(C(=O)N2CCOCC2)cc1 (configuration not stated)	x	22	-2
Cc1cc(C)c(C(N)=O)c(SCC(=O)c2cc(C)n(-c3cc(C)on3)c2C)n1	x	9	-1
COc1cc2oc3ccccc3c2cc1N(CC(=O)N(C)C)S(=O)(=O)c1ccccc1	1%	-84*	17
CC(=O)OC1CC2C(C)(C)C(=O)[C@@H]3OC3[C@@]2(C)C2CC[C@]3(C)C(=CC(=O)OC3c3ccoc3)[C@]12C (some centres not stated)	-1%	x	x
SMILES	KinaseGlo FLuc	KCNH2 3.1 block	hERG WT inh
COc1ccc(NC(=O)COC(=O)c2ccc(C)c(S(=O)(=O)N3CCCCC3)c2)cc1	x	-1	1
C1=C[C@@H]2CCN(Cc3ccccc3)Cc3cccc(c32)C1	x	-7	8
CCOC(=O)Cn1c(=O)c(-c2ccccc2N)nc2ccccc21	x	-12	0
CCN1CCc2c(sc(NC(=O)Cc3ccccc3)c2C(N)=O)C1	x	26	-11
COc1ccc(C(=O)Nc2ccc(-c3ccc(C)o3)cc2)cc1S(=O)(=O)N1CCOCC1	1%	-71*	16
Cc1ccc(N2N=C(C(=O)O)CCC2=O)cc1Cl	x	-1	-9
O=C(Nc1ccccc1Oc1cccnc1)C1CCCN(Cc2ccccc2O)C1 (configuration not stated)	x	-6	50
ON(Cc1c(F)cccc1Cl)Cc1c(F)cccc1Cl	x	-114*	1

From PubChem BioAssay
